Data on 15 compounds can be found in PMC11062922 (Nature Chemical Biology, 2023).

By IC50 is commonly meant the concentration that gives 50% inhibition. A higher IC50 goes with lower potency. What is called EC50 is the concentration that produces a half-maximal response.

One experiment deals with DDR2. Set-up: species or system human, MV4-11 + K-562 + COLO205 + SK-N-BE2 + OVCAR-8. The settings on record: read-out: apparent Kd, compound concentrations: 100 nM and 1000 nM (sheet 'Samples'), n = 1.
The test system of another experiment is EGFR. Set-up: species or system human, MV4-11 + K-562 + COLO205 + SK-N-BE2 + OVCAR-8. The settings on record: read-out: apparent Kd, n = 1.
The subject of a further experiment is MET. Set-up: species or system human, MV4-11 + K-562 + COLO205 + SK-N-BE2 + OVCAR-8. The settings on record: read-out: apparent Kd, n = 1.
The subject of another experiment is CDK1_CycB1. The note with it: Highest Assay Concentration (M): 9.9999999999999995E-7.
A further experiment has as its system CK2alpha1. The settings on record: Highest Assay Concentration (M): 9.9999999999999995E-7.
For a further experiment, the system named is CK2alpha2. The note with it: Highest Assay Concentration (M): 9.9999999999999995E-7.
The test system of a further experiment is CLK2. Set-up: species or system human, MV4-11 + K-562 + COLO205 + SK-N-BE2 + OVCAR-8. The note with it: read-out: apparent Kd, n = 1.
For the next experiment, the system named is ILK. Set-up: species or system human, MV4-11 + K-562 + COLO205 + SK-N-BE2 + OVCAR-8. The note with it: read-out: apparent Kd; compound concentrations: 100 nM and 1000 nM (sheet 'Samples'), CATDS: 0.188303369583949; n = 1.
In another experiment the test system is CDK13. Set-up: species or system human, MV4-11 + K-562 + COLO205 + SK-N-BE2 + OVCAR-8. The note with it: read-out: apparent Kd, compound concentrations: 100 nM and 1000 nM (sheet 'Samples'), n = 1.
In the next experiment the test system is GSK3A. Set-up: species or system human, MV4-11 + K-562 + COLO205 + SK-N-BE2 + OVCAR-8. The settings on record: compound concentrations:0.3nM, 1nM, 3nM, 10nM, 30nM, 100nM, 300nM, 1000nM,R2:0.98330827393916598,slope:1.45562792091779,EC50 Standard Error, by the legend:Standard error of the EC50 estimation as provided by the drc package.
A further experiment deals with GSK3B. Set-up: species or system human, MV4-11 + K-562 + COLO205 + SK-N-BE2 + OVCAR-8. The settings on record: compound concentrations:0.3nM, 1nM, 3nM, 10nM, 30nM, 100nM, 300nM, 1000nM,R2:0.96555674920545798,slope:0.96794765422259599,EC50 Standard Error, by the legend:Standard error of the EC50 estimation as provided by the drc package.
In a further experiment the test system is LATS1. Set-up: species or system human, MV4-11 + K-562 + COLO205 + SK-N-BE2 + OVCAR-8. The note with it: compound concentrations:0.3nM, 1nM, 3nM, 10nM, 30nM, 100nM, 300nM, 1000nM,R2:0.97889671835051595,slope:1.6751561590983699,EC50 Standard Error, by the legend:Standard error of the EC50 estimation as provided by the drc package.
The next experiment deals with PRKX. Set-up: species or system human, MV4-11 + K-562 + COLO205 + SK-N-BE2 + OVCAR-8. The note with it: compound concentrations:0.3nM, 1nM, 3nM, 10nM, 30nM, 100nM, 300nM, 1000nM,R2:0.94127289372754697,slope:1.4629649923763099,EC50 Standard Error, by the legend:Standard error of the EC50 estimation as provided by the drc package.
The next experiment has as its system CAMK2D. Set-up: species or system human, MV4-11 + K-562 + COLO205 + SK-N-BE2 + OVCAR-8. The note with it: read-out: apparent Kd, compound concentrations: 100 nM and 1000 nM (sheet 'Samples'), n = 1.
For a further experiment, the system named is CSNK1G3. Set-up: species or system human, MV4-11 + K-562 + COLO205 + SK-N-BE2 + OVCAR-8. The settings on record: read-out: apparent Kd; compound concentrations: 100 nM and 1000 nM (sheet 'Samples'), CATDS: 4.4654853896455996E-3; n = 1.
The test system of the next experiment is NQO1. Set-up: species or system human, MV4-11 + K-562 + COLO205 + SK-N-BE2 + OVCAR-8. The settings on record: read-out: apparent Kd; compound concentrations: 100 nM and 1000 nM (sheet 'Samples'), CATDS: 3.59016343581718E-3; n = 1.
The test system of the next experiment is PI4KA. Set-up: species or system human, MV4-11 + K-562 + COLO205 + SK-N-BE2 + OVCAR-8. The settings on record: read-out: apparent Kd; compound concentrations: 100 nM and 1000 nM (sheet 'Samples'), CATDS: 7.2985744477334297E-3; n = 1.
A further experiment has as its system RPS6KA5. Set-up: species or system human, MV4-11 + K-562 + COLO205 + SK-N-BE2 + OVCAR-8. The note with it: read-out: apparent Kd; compound concentrations: 100 nM and 1000 nM (sheet 'Samples'), CATDS: 4.7822949231481997E-3; n = 1.
The test system of another experiment is STRADA. Set-up: species or system human, MV4-11 + K-562 + COLO205 + SK-N-BE2 + OVCAR-8. The settings on record: read-out: apparent Kd, n = 1.
Where [1] appears, read: compound concentrations:100 nM and 1000 nM (sheet 'Samples').

The structures appear in SMILES notation. Like-named read-outs stand apart in the source and are kept apart here.
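Throughout, for EC50: competition pulldown with Kinobeads ε in cell lysates, inhibitor preincubated 45 min at 4 °C, bound kinases quantified by LC–MS/MS against DMSO control.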
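Throughout, for Kd: competition pulldown with Kinobeads ε in cell lysates, inhibitor preincubated 45 min at 4 °C, bound kinases quantified by LC–MS/MS against DMSO control.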

Consider `CCOC(=O)N1CCC(n2cnc(-c3ccc(F)cc3)c2-c2ccnc(N)n2)CC1` [SB-219952], for which the potency estimated from few doses in the experiment on DDR2 (CATDS: 9.5517965767772696E-3) is 979 nM.
Regarding `CNC(=O)c1ccccc1Nc1nc(Nc2ccc(N3CCOCC3)cc2)ncc1Cl.Cl` [GSK1576028A], the potency estimated from few doses with EGFR (setting [1]) is 580 nM; in the experiment on MET (setting [1]), 68.1 nM.
For `O=C1NC(=O)/C(=C/c2ccc3ncccc3c2)S1` [RO4603632-000], the results for the IC50 in the experiment with CDK1_CycB1, in the experiment on CK2alpha1 and with CK2alpha2 were 8.37e-06 M, 5.79e-07 M and 3.72e-07 M, respectively.
Turning to `Cl.Cl.NCC(C(=O)Nc1cc(Br)c(-c2ccnc3[nH]ccc23)s1)c1ccccc1.NCC(C(=O)Nc1cc(Br)c(-c2ccnc3[nH]ccc23)s1)c1ccccc1` (stereo not shown) [GSK1269851A], the potency estimated from few doses in the experiment on CLK2 (setting [1]) was 730 nM.
With `O=C1N=C(Nc2ccccc2)S/C1=C\c1ccc2ncccc2c1` [RO4493940-000], the potency estimated from few doses in the experiment on ILK is 1500 nM. Besides, the figures for the concentration for half-maximal inhibition (IC50) in the experiment on CDK1_CycB1, with CK2alpha1 and with CK2alpha2 were 2.88e-06 M, 6.67e-08 M and 5.11e-08 M, respectively.
Consider `O=C1N=C(NCCc2ccc(Cl)cc2)S/C1=C\c1ccc2ncccc2c1` [RO4498479-000], for which the potency estimated from few doses in the experiment with EGFR (compound concentrations: 100 nM and 1000 nM (sheet 'Samples'), CATDS: 6.9080879323699202E-3) is 1730 nM.
In the case of `Cc1cccc2c(-c3ccncn3)c(-c3ccc(F)cc3)nn12` [GW515532X], the potency estimated from few doses in the experiment with CDK13 (CATDS: 0.21960096407146401) is 1800 nM.
With `CCn1c(-c2nonc2N)nc2c(C#CC(C)(C)O)nc(OCCNC)cc21.Cl` [GSK949675A], the concentration giving a half-maximal response (EC50) with GSK3A is 167 nM; in the experiment with GSK3B, 322 nM; with LATS1 it was 238 nM; in the experiment on PRKX it was 221 nM. Further, the Kd in the experiment on GSK3A (read-out: apparent Kd) was 104 nM; in the experiment with GSK3B (read-out: apparent Kd), 171 nM; in the experiment on LATS1 (read-out: apparent Kd), 238 nM; in the experiment on PRKX (read-out: apparent Kd), 221 nM.
For `CONC1=NC(=O)/C(=C/c2ccc3ncccc3c2)S1` [RO4613269-000], the IC50 with CDK1_CycB1 turned out to be 2.74e-06 M; in the experiment with CK2alpha1, 1.16e-07 M; in the experiment on CK2alpha2, 6.53e-08 M.
`COc1ccc(Nc2ncc(C#N)c(Nc3ccccc3C(N)=O)n2)cc1N1CCN(C)CC1.Cl` [GSK1558669A]: the potency estimated from few doses with DDR2 (CATDS: 6.40385177631159E-3) is 1140 nM; in the experiment on MET (compound concentrations: 100 nM and 1000 nM (sheet 'Samples'), CATDS: 6.0762727664259702E-3), 1600 nM.
For the compound `COc1cc(Nc2ncc3c(C)nc(-c4cc5ccccc5[nH]4)n3n2)cc(OC)c1OC` [GW869516X], the IC50 turned out to be 1.97e-06 M with CDK1_CycB1, 8.51e-08 M with CK2alpha1 and 3.37e-08 M with CK2alpha2.
Consider `CN(c1ccc(NC(=O)N2CCN(CCCN3CCOCC3)CC2)cc1)c1ccnc(Nc2ccc(CS(C)(=O)=O)cc2)n1.Cl` [GW830899A], for which the potency estimated from few doses in the experiment on CAMK2D (CATDS: 3.7668858732559402E-2) is 430 nM; with EGFR (compound concentrations: 100 nM and 1000 nM (sheet 'Samples'), CATDS: 1.7872150639672801E-2), 2150 nM.
As for `Cn1ncc2c(N)ncnc21` [SKF-18267], the potency estimated from few doses with CAMK2D (CATDS: 7.0756718203265796E-3) was 441 nM; with CDK13 (CATDS: 3.42159578661501E-3), 2090 nM; in the experiment on CSNK1G3, 1030 nM; with DDR2 (CATDS: 4.5419231694641699E-3) it was 994 nM; in the experiment on EGFR (compound concentrations: 100 nM and 1000 nM (sheet 'Samples'), CATDS: 3.5324220214717501E-3), 1890 nM; in the experiment on MET (compound concentrations: 100 nM and 1000 nM (sheet 'Samples'), CATDS: 4.2018834707484203E-3), 1190 nM. The potency estimated from few doses with NQO1 was 1800 nM; in the experiment on PI4KA it was 420 nM; in the experiment on RPS6KA5, 891 nM; with STRADA (compound concentrations: 100 nM and 1000 nM (sheet 'Samples'), CATDS: 3.7902262633519698E-3), 1540 nM.
Regarding `Cc1cccc(Nc2nc(N[C@H]3CCCC[C@H]3N)ncc2C(N)=O)c1.Cl` [GSK986310C], the potency estimated from few doses in the experiment with STRADA (setting [1]) was 2120 nM.
Take `Clc1cc(Cl)cc(Nc2ccnc(Nc3cc(Cl)cc(Cl)c3)n2)c1` [GSK175726A]: the potency estimated from few doses in the experiment with CLK2 (compound concentrations: 100 nM and 1000 nM (sheet 'Samples'), CATDS: 1.2027926669680101E-2) is 432 nM.
